Assay results taken from PubChem BioAssay AID686979 (National Center for Advancing Translational Sciences (NCATS), 2013).
Hit rate of the full screen: of about 420,000 compounds, about 50,000 (12%) were called active. A call without a number means that no potency is given here. Roughly 26% stayed inconclusive and do not appear here. The call rests on the fitted dose curve; in most records, active means well fitted inhibition curve with a large enough effect; inconclusive means small, poorly fitted or top-dose-only effect; inactive means flat fitted curve, though single readings scatter. For the sample, actives were picked, then their nearest neighbours and some compounds at random.

Assay: qHTS for Inhibitors of human tyrosyl-DNA phosphodiesterase 1 (TDP1): qHTS in cells in presence of CPT; further: nearly all actives have a fitted effect of over 55% in size
Conditions: chicken DT40 Tdp1-/-;hTDP1 cells + 20 nM CPT, ATP luminescence, 48 h; series mostly up to 46.2 µM
Procedure, shortened: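 Chicken DT40 Tdp1-/- cells complemented with human TDP1, 400 cells/well, exposed to compounds plus 20 nM camptothecin for at least 48 h at 37 C; viability read as ATP content by CellTiter-Glo luminescence.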
Potency means the concentration at half of the fitted maximal effect.

Row | Structure (SMILES) | Potency
1 | CCOC(=O)c1ccc(COC(=O)CCc2nc(-c3ccccc3)c(-c3ccccc3)o2)cc1 | inactive
2 | CC(C)c1ccc(NC(=O)c2cc(S(=O)(=O)N3CCc4ccccc4C3)ccc2F)cc1 | inactive
3 | Cn1nnnc1SCC(=O)Nc1nc2ccccc2s1 | inactive
4 | COc1ccc(CCNC(=O)COc2cc(C)cc3oc(=O)c(C)c(C)c23)cc1OC | inactive
5 | COc1ccc(Nc2nc(NCc3ccco3)nc(N/N=C/c3ccccc3Cl)n2)cc1 | 20.6 µM (active)
6 | N#Cc1c(C(F)(F)F)cc(-c2cccs2)nc1N1CCCCC1 | inactive
7 | CCC(C)[C@H](NC(=O)N1CCn2c1nc1ccccc12)C(=O)NCc1ccc(OC)cc1 (some centres not stated) | 20.6 µM (active)
8 | Cc1ccc(OC(=O)c2c(C)nn(-c3ccccc3)c2C)cc1 | inactive
9 | O=C(O)CC(CC(=O)N1CCOCC1)c1ccccc1 (configuration not stated) | inactive
10 | O=S(=O)(c1ccccc1)c1nc(-c2ccccc2)oc1NCCCN1CCOCC1 | inactive
11 | COc1ccc(CN2[C@@H](CC(=O)O)c3cc(F)ccc3S2(=O)=O)cc1 | inactive
12 | COc1ccc(C(C)=O)cc1COc1ccc(Cl)c(C)c1 | 10.3 µM (active)
13 | COc1ccc(Cl)cc1NC(=O)CCn1c(=O)c2cccn2c2ccccc21 | 20.6 µM (active)
14 | Cc1cccc(N2CCN(C(=O)c3ccccc3NC(=O)C3CCCCC3C(=O)O)CC2)c1 (configuration not stated) | inactive
15 | CN(C)c1nnnn1-c1ccc(Cl)cc1 | inactive
16 | CCCCc1nnc(NC(=O)CSc2nc(N)cc(=O)[nH]2)s1 | inactive
17 | CCOc1c2ccc(C(=O)NCc3ccc4c(c3)OCO4)cc2nn1C | inactive
18 | COc1ccc(NC(=O)C[C@H]2C(=O)N(CCc3ccccc3)C[C@@H]2C)cc1 | inactive
19 | COc1ccc(-c2nc3cc([N+](=O)[O-])ccc3o2)cc1OC | inactive
20 | COc1ccc(CNC(=O)CCCn2nc(C)c([N+](=O)[O-])c2C)cc1 | inactive
21 | CCOc1ccc(Cn2nnc(C(=O)NCc3ccccc3)c2N)cc1 | inactive
22 | CCc1nc2c(OCCOc3ccccc3)cccn2c1N(C)C(=O)c1ccc(OC)cc1 | 29.1 µM (active)
23 | Cc1ccc(S(=O)(=O)N[C@H](CO)C(C)C)cc1 | inactive
24 | COc1ccc(CCNc2ncnc3nc[nH]c23)cc1OC | 18.4 µM (active)
25 | COc1nc(-c2ccc(Cl)cc2)ccc1-c1noc(-c2cccs2)n1 | inactive
26 | O=C(Nc1cccnc1)c1ccc(Cl)c([N+](=O)[O-])c1 | inactive
27 | CSc1ccccc1NC(=O)c1ccc2c(c1)CCN2S(C)(=O)=O | inactive
